From PubChem BioAssay
This is one part of a sample in which hits are shown more often than they occur.
G9a block: G9a (human) methyltransferase inhibition | Q96KQ7 | G9a H3K9 monomethylation, AlphaScreen, 2 h | Potency, µM (series often up to 102 µM), inactives show top-dose activity, negative = inhibition, usual class: inhibitors | actives 8.8% (n = 350,000); further: on the % scale 0 is the no-effect control and ±100 the full control effect; nearly all actives have a fitted effect of over 75% in size
Target sequence (Q96KQ7 913-1193 limits assumed): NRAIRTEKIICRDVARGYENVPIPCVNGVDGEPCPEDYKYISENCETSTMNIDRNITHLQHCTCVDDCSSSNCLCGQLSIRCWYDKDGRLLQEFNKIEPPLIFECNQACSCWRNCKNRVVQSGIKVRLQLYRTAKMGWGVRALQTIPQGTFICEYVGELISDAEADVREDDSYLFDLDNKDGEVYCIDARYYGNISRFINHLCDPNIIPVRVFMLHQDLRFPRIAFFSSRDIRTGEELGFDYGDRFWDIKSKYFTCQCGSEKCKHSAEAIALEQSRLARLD
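G9a (20 nM) was preincubated 15 min with compound, then reacted 2 h at room temperature with 500 nM biotin-H3K9 peptide and 20 µM SAM. Monomethyl-H3K9 detected by AlphaScreen using anti-H3K9me1 antibody.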
VDR inhibitor: blocks the human vitamin D receptor. P11473. VDR-SRC2-3 peptide fluorescence polarization, 2 h. Potency, µM, without a hit: max response, negative = inhibition, actives largely listed as inhibitors. actives 0.93% (n = 400,000). AID 504847; further: on the % scale 0 is the no-effect control and ±100 the full control effect
Target sequence (P11473 whole entry, looked up): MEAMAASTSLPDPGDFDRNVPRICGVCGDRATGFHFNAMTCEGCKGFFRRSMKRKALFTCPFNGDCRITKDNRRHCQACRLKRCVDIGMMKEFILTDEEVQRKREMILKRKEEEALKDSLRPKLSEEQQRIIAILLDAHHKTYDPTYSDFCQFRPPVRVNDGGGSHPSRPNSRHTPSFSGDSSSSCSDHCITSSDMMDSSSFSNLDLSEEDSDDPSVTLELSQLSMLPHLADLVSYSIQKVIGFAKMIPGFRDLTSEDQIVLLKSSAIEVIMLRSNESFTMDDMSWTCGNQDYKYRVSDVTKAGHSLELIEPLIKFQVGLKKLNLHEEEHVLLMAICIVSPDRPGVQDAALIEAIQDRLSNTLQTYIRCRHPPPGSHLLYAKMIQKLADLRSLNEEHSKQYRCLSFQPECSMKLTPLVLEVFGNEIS
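Reagent solutions, kept cold and dark, are dispensed first; compounds are then pinned in at 23 nl, plates briefly spun, and incubated 2 h at ambient temperature. Inhibition of VDR–SRC2-3 peptide binding is read by fluorescence polarization.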
Sfp inh: Sfp phosphopantetheinyl transferase inhibition; Q9F4F7; Biochemical Sfp PPTase activity, qHTS; Potency, µM, without a hit: largest response in the series, negative = inhibition, most hits filed as inhibitors; actives 3.5% (n = 310,000); AID 1490;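 further: the enzyme is Sfp with the accession as filed and its product quenches rhodamine fluorescence; 0% = enzyme reaction without inhibitor and -100% = no enzyme wells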
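After 15 min at room temperature with compound, 15 nM Sfp received 5 uM rhodamine-CoA plus 12.5 uM BHQ-2-ybbR (50 mM Hepes pH 7.6, 10 mM MgCl2). Rate came from the fluorescence difference over 30 min, ex 525/em 598 nm.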
12-LOX inh: blocks human arachidonate 12S-lipoxygenase; P18054; purified 12hLO, xylenol orange hydroperoxide absorbance; Potency, µM (titrated, usually from 108 µM), for inactives: at the highest dose activity change, negative = inhibition, hits mostly inhibitors; actives 1.1% (n = 580,000); AID 1671190; further: on the % scale 0 is the no-effect control and ±100 the full control effect
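Purified human 12hLO at 150 nM in 25 mM Hepes, 0.01% Triton X-100, pH 7.0, preincubated 15 min at room temperature with compound. Reaction started with 40 uM arachidonic acid, 30 min at room temperature. Hydroperoxide measured by Fe-xylenol orange, 573/405 nm absorbance ratio.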
Glioma ERSR ind: inducers of ER stress response in human glioma cells; U87-MG GRP78 promoter luciferase reporter, 16 h; Potency, µM, for the others: at the highest dose activation, actives largely listed as activators; actives 0.02% (n = 420,000); further: series mostly up to about 76 µM; % of control where 0% means no effect; nearly all actives have a fitted effect of over 35% in size
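Stably transfected U87-MG human glioma cells carrying a GRP78-based luminescent sensor were seeded at 1000 cells/well, pin-dosed with compounds and incubated 16 h. Luciferase reagent was then added, and end-point luminescence was read after 10 min at room temperature.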
Starred values were filed as active, the others as inactive; ? = inconclusive; . = no result shown; ! = repeats disagree; [ ] = another dose, or the depositor's remark. The call rests on the fitted dose curve; in most records, active means well fitted curve in the direction sought with a large enough effect; inconclusive means small, poorly fitted or top-dose-only effect, or another doubt; inactive means no such curve, though single readings can be large; an effect the other way counts as inactive or inconclusive. Potency means the concentration at half of the fitted maximal effect.

SMILES | G9a block | VDR inhibitor | Sfp inh | 12-LOX inh | Glioma ERSR ind
O=C(O)c1cccc(COc2ccc3c(c2)CCC3)c1 | 50µM* | -7% | 6% | 55% | -16%
O=[N+]([O-])c1cccc(/C=N/n2c(-c3cccnc3)n[nH]c2=S)c1 | 1.8µM* | -6% | ? | ? | 2%
Clc1ccc(Cn2c(/C=C/c3ccco3)nc3ccccc32)cc1 | 3.2µM* | -29% | 40µM* | 18µM* | 9%
COc1cc(NS(=O)(=O)c2ccc(NC(=S)NC(=O)c3ccco3)cc2)nc(OC)n1 | . | 24% | -25% | ? | -2%
COc1ccc(NC(=O)CSc2ccc(-c3cccs3)nn2)cc1 | 10µM* | 4% | . | -25% | -3%
Nc1ccc2nc3c(=O)n(CCc4ccccc4)c(=O)[nH]c3nc2c1 | . | -3% | -18% | -24% | 2%
Cc1ccccc1C(=O)N=c1c(C#N)cc2c(=O)n3cccc(C)c3nc2n1Cc1ccco1 | 15% | . | 50µM* | . | .
O=C(Nc1ccc(F)cc1F)Nc1ccc(F)cc1F | 16% | 3% | 18% | -22% | 8%
CC1C/C(=N\Nc2ccc(S(N)(=O)=O)cc2[N+](=O)[O-])CC(C)(C)C1 (stereo not drawn) | 14µM* | -8% | -5% | -3% | -10%
CCN(CC)c1ccc(CNc2ccc3c(c2)ncn3C(C)(C)C)cc1 | 14µM* | 1% | ? | 0% | -3%
O=C(NCC1CCCO1)c1ccc(NS(=O)(=O)c2cccs2)cc1 (stereo not drawn) | 35µM* | -16% | ? | 2% | -3%
CCCCCCCCCCCCCCCC[n+]1cccc2ccccc21 | 6.3µM* | -27% | 25µM* | ? | -15%
CCc1ccc(-c2cc(C)no2)cc1S(=O)(=O)Nc1cc(Cl)ccc1OC | . | . | . | -1% | .
Cc1nc2cc(NC(=O)c3ccc(C)c(F)c3)ccc2o1 | . | . | . | 0% | .
C=CCOc1ccc(C2C(C(=O)c3ccc(C)o3)=C(O)C(=O)N2Cc2cccnc2)cc1 (stereo not drawn) | 40µM* | 2% | -22% | ? | -1%
CC1CCCN(C(=O)COC(=O)CNS(=O)(=O)c2ccc3ccccc3c2)C1 (stereo not drawn) | 7.1µM* | -18% | . | -29% | -3%
CCN(CC)S(=O)(=O)c1ccc(C(=O)/C=C/c2ccc(-c3ccc([N+](=O)[O-])cc3)o2)cc1 | ? | ? | 79µM* | 7% | -2%
CCCn1c(N/N=C(C)\C=C\c2ccccc2)nc2c1c(=O)[nH]c(=O)n2C | ? | . | 40µM* | . | .
COCCCn1c(SCC(=O)Nc2ccc(NC(C)=O)cc2)nc2sc3c(c2c1=O)CCC3 | 45µM* | 8% | -1% | 14% | 1%
CC(C)=CC1C(C(=O)NCC(C)(C)N2CCOCC2)C1(C)C (stereo not drawn) | . | . | . | 0% | .
CSc1cccc(NC(=S)N2CCC(N(C)C3CCCCC3C)CC2)c1 (stereo not drawn) | 50µM* | 12% | 10% | 5% | -5%
Cc1ccc(N2C(=O)N(Cc3ccccc3)c3ccccc3S2(=O)=O)c(C)c1 | . | . | . | 4% | .
COc1ccc(C(=O)C(C)OC(=O)C23CC4CC(CC(Br)(C4)C2)C3)c(OC)c1 (stereo not drawn) | . | . | . | 13% | .
O=C(Nc1ccc(O)c(-c2nc3ccccc3s2)c1)c1cccs1 | 10%[59 µM] | 7% | ? | 9% | -6%
N#CCCN(Cc1cccnc1)C(=S)NCc1ccco1 | 20µM* | -8% | 25µM* | -10% | -5%
SMILES | G9a block | VDR inhibitor | Sfp inh | 12-LOX inh | Glioma ERSR ind
CC(NC(=O)c1cccnc1N(C)C)c1ccc(F)cc1 (stereo not drawn) | . | . | . | 0% | .
Nc1nn(-c2cccc(F)n2)cc1-c1ccc(Cl)cc1 | 3% | -47% | 15% | -3% | -2%
CCOP(=O)(OCC)c1nc(-c2ccc([N+](=O)[O-])cc2)oc1NCc1ccc(C)cc1 | . | . | . | 10µM* | .
NS(=O)(=O)c1ccc(NC(=S)N2CCC(O)CC2)cc1 | 40µM* | -20% | 45µM* | -27% | -4%
OC(CCN1CCCCC1)(c1ccccc1)C1C[C@@H]2C=C[C@H]1C2 (stereo partly drawn) | -33%[59 µM] | -24% | . | -14% | -4%
COc1ccccc1NS(=O)(=O)c1cc(NC(=O)CNC(=O)c2ccccc2)ccc1C | 3%[59 µM] | 4% | 4% | -26% | -5%
COc1cccc(-c2cn3nc(C)c(C)nc3n2)c1 | 20µM* | 9% | ? | 45% | -13%
c1ccc(Oc2cccc(OCCCCN3CCCC3)c2)cc1 | ? | 3% | -17% | ? | -3%
O=C(/C=C/c1ccco1)Nc1ccc2c(c1)OCO2 | 45µM* | 2% | 40µM* | -19% | -2%
CCC1CSC(Nc2ccc(C)cc2C)=N1 (stereo not drawn) | . | . | . | -15% | .
O=C(CSc1nnnn1C1CCCC1)c1ccc2ccccc2c1 | . | . | . | -6% | .
Cc1ccc(-c2noc([C@@H]3Cc4nc[nH]c4CN3Cc3ccccc3)n2)cc1 | . | . | . | 28%[176 µM] | .
Cc1cc(=O)oc2cc(OC(=O)c3cncc(Br)c3)ccc12 | -10% | ? | 15% | 4% | 5%
O=C(NNC(=S)Nc1ccccc1)c1ccc(O)cc1 | 18%[12.7 µM] | -15% | 14% | -2% | 15%
CCc1ccc(OCC(=O)NNC(=S)NC(=O)C2CC2)c(Br)c1 | 10µM* | 21% | 15% | ? | 4%
CCCC(=O)Nc1ccccc1NC(=O)c1ccc(OCC)c(OCC)c1 | 0% | -3% | 15% | 0% | -3%
O=C(c1ccsc1)N1CCC2(CC1)CC(OCC1CC1)CCO2 (stereo not drawn) | . | . | . | 8% | .
CCOc1ccc(C2c3c(oc4cc(C)c(C)cc4c3=O)C(=O)N2CCCN2CCOCC2)cc1 (stereo not drawn) | 28µM* | -2% | 50µM* | -23% | -6%
COc1ccc(N(C(=O)C23CC4CC(CC(C4)C2)C3)C2C=CS(=O)(=O)C2)cc1 (stereo not drawn) | . | . | . | -2% | .
Cc1cc(C)cc(CN2CCC3(CC2)Cc2ccccc2CNC3=O)c1 | . | . | . | -1%[6.33 µM] | .
COc1ccc(C2=Nn3c(nnc3-c3ccccc3C)SC2)cc1 | . | . | 45µM* | . | .
CCCCCC(=O)N1C[C@@H](O)[C@H](n2cc(-c3ccc(F)cc3)nn2)C[C@@H]1c1ccc(Cl)cc1 | . | . | . | 10µM* | -3%
COc1ccc2c(c1)OC[C@H]1[C@H]2N2C(=O)CN(Cc3ccc(C)cc3)C(=O)[C@@]2(C)[C@H]1c1ccccc1 | 5%[0.501 µM] | -10% | . | -29% | -4%
CCc1cc(OCCOCCN(C)C)ccc1Cl | ? | -6% | -14% | ? | -4%
O=C(N/N=C/c1cccn1-c1ccc([N+](=O)[O-])cc1)C(O)c1ccccc1 (stereo not drawn) | 45µM* | 4% | 18µM* | -6% | -1%
SMILES | G9a block | VDR inhibitor | Sfp inh | 12-LOX inh | Glioma ERSR ind
O=C1/C(=C/c2ccc(F)cc2)SC(=S)N1Nc1ncc(C(F)(F)F)cc1Cl | 45µM* | ? | 50µM* | ? | 2%
COc1ccc(OC)c(NC(=O)C2CCN(S(C)(=O)=O)CC2)c1 | ? | -11% | 0% | 1% | -3%
COc1ccc(/C(=N/Nc2ncnc3ccccc23)C(=O)O)cc1 | ? | 10% | 63µM* | -26% | -1%
CN(CC(=O)NC(C)(C)C)C(=O)/C=C/c1ccc(C#N)cc1 | . | . | . | 15% | .
CC(C)c1ccc2c(c1)-c1ccccc1S(=O)(=O)N2CC(=O)NCc1ccncc1 | . | . | . | 13% | .
O=S(=O)(Cc1ccccc1F)N1CCCC(CN2CCOCC2)CC1 (stereo not drawn) | . | . | . | 9% | .
C=CCn1c(=O)c2ccccc2n2c(=S)[nH]nc12 | 7.9µM* | 9% | -27% | ? | 1%
CCN(CC)CCNC(=O)c1ccc(NC(=O)Cc2cccc(C(F)(F)F)c2)cc1 | . | . | . | 45µM* | .
CC(=O)c1cccc(NC(=O)C2(c3ccc(C)cc3)CCCC2)c1 | . | . | . | -20% | .
